Test results from PubChem BioAssay AID524 (The Scripps Research Institute Molecular Screening Center, 2006).
Screen size: about 65,000 compounds; about 95 (0.1%) were called active.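 How the source made its calls: active means inhibition above the screen-wide mean inhibition plus 3 SD (cut at about 21% in these data); inactive means the rest.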 The sample as a whole holds a higher share of actives than the screen did.

biological target: cAMP-dependent protein kinase catalytic subunit alpha (Homo sapiens) (UniProt P17612); assay: inhibitors of human PKA kinase activity, primary screen, biochemical, ATP-depletion luminescence, Kemptide substrate (AID 524); conditions: PKA Kemptide phosphorylation, Kinase-Glo ATP luminescence; at 6 µM; stronger effect = higher value

inhibition, inactive:
CC1CCCCC1NC(=O)CSc1nnc(N)s1 (stereo not given) 5.7%
Cc1nc2ccc(S(=O)(=O)NCC(=O)NCCN3CCCCC3C)cc2s1 (stereo not given) -5.1%
CC(=O)Cc1nsc(NC(=O)c2ccc(COc3ccc(C)cc3)o2)n1 11.4%
Cc1cc2ccccc2n2c(SCC(=O)N3CCN(C(=O)c4ccco4)CC3)nnc12 8.5%
CSc1ccc(NC(=O)N2CC(C)OC(C)C2)cc1 (stereo not given) 10.1%
CCn1cc(C(=O)NCC2COc3ccccc3O2)c2cc(OC)c(OC)cc2c1=O (stereo not given) 2.4%
CC(C)(C)c1ccc(C(=O)CSc2ncn[nH]2)cc1 7.8%
O=C(Nc1cnccn1)c1cccnc1 9%
CCN1CCN(c2ncnc3c2oc2nc(C)c4c(c23)CC(C)(C)OC4)CC1 0.2%
Cc1ccccc1C(=O)NCCN=C1NS(=O)(=O)c2ccccc21 11.6%
COc1ccccc1Cn1c(=S)[nH]c2cc(C(=O)N3CCN(C)CC3)ccc2c1=O 4.3%
CC(=O)Nc1ccc(S(=O)(=O)NCCc2ccccc2)cc1 2.1%
CCC(=O)N1CCN=C1SCc1ccc(F)cc1 3.7%
CCOCC(=O)Nc1cc(OC)c(Cl)cc1OC 5.6%
CC(=O)Oc1ccc(C(=O)Nc2nccs2)cc1 -2.3%
CCc1ccc(CCC(=O)Nc2ccc(S(N)(=O)=O)cc2)o1 -0.9%
CCCCOc1ccccc1/C=c1/sc2nc(-c3oc4ccccc4c3C)nn2c1=O 2%
CCOc1cc(/C=N/n2cnnc2)c(Br)cc1O 6.7%
O=C(NCCC1=CCCCC1)C1CCN(Cc2cnn(-c3ccccc3)c2-n2cccc2)CC1 6.6%
CCCc1nc2ccccc2c(=O)n1NC(=O)c1c(O)c2ccccc2[nH]c1=O 7.9%
Cc1cccc(N2CCN(C(=O)C3CCN(S(=O)(=O)c4cnc[nH]4)CC3)CC2)c1C 9.6%
CC(C)C(C(=O)NC1CCCCC1)N(CC1CCCO1)C(=O)CNS(=O)(=O)c1ccc(F)cc1 (stereo not given) 4.8%
NC(=O)CCCC1=NS(=O)(=O)c2ccccc2N1 5.7%
Cc1nc(C)c(C(=O)Nc2cccc(C)c2C)o1 -2.6%
COc1cccc(N2CC(C(=O)Nc3c(C)cccc3C)CC2=O)c1 (stereo not given) 4.7%
CCOC(=O)C1CCN(C(=O)C2CCN(S(=O)(=O)CC)CC2)CC1 0.3%
COC(CCN(C)C)(c1ccccc1)c1ccccc1 9.3%
COc1cc(-n2c(C)nc3cc(C(=O)NCc4ccco4)ccc32)cc(OC)c1OC 5.2%
Cc1ccc(-c2nc(COC(=O)c3c(C)noc3C)cs2)cc1 0.5%
CS(=O)(=O)N(CC(=O)N1CCOCC1)c1ccc2c3c(cccc13)CC2 10.1%
Cn1c(SCC(=O)Nc2cccc(NC(=O)c3cccs3)c2)nnc1-c1ccncc1 12.7%
Cc1cc(C(=O)OCC(=O)NCc2ccco2)c(C)n1-c1ccccc1 0.4%
CCc1cc(Br)ccc1NC(=O)C1CCCO1 (stereo not given) 12.3%
CC(C)N(C(=O)Cn1c(SCC(=O)N2CCN(c3ccccc3)CC2)nc2ccccc21)C(C)C 7.5%
C=CCNc1nc(C)nc(OC)n1 4.4%
COC(=O)C(C)N(C#N)c1nc(C)nc(C)n1 (stereo not given) -1.3%
Cn1c(=NC(=O)CSCC(=O)N2CCOCC2)sc2ccccc21 7.1%
Cc1ccc(S(=O)(=O)N2CCN(Cc3cccc(C)c3O)CC2)cc1 6.3%
CCOC(=O)N1CCN(CC(=O)c2c(C)[nH]c3ccccc23)CC1 -3.4%
CN1C(=O)c2ccccc2C(C(=O)NCCCN2CCCC2)C1c1c[nH]c2ccccc12 (stereo not given) 2.4%
O=P(c1cccs1)(c1cccs1)c1cccs1 3.3%
O=c1c2ccccc2nnn1CSc1nc2sc3c(c2c(=O)n1CC1CCCO1)CCC3 (stereo not given) 6.1%
CN(C(=O)c1ccno1)c1nnc(-c2cccnc2)s1 2.6%
CCOc1ncccc1C(=O)OCc1cn2cc(Cl)ccc2n1 8.2%
CCOc1nc(-c2ccc(OC)cc2)ccc1-c1noc(-c2cc(OC)c(OC)c(OC)c2)n1 -0.3%
O=C(Cn1c(=O)n(Cc2ccco2)c(=O)c2ccccc21)NCC1CCCO1 (stereo not given) 7.1%
O=C1c2ccccc2C(=O)N1c1ccccc1S(=O)C(F)(F)F (stereo not given) -0.9%
CN(Cc1ccccc1)c1nc2c(c(=O)[nH]c(=O)n2C)n1CCSc1nc2ccccc2[nH]1 2.7%
COc1cc(Cl)c(S(=O)(=O)n2cnc(C)c2)cc1Cl 4.9%
Cc1ccc(C)c(NC(=O)CSc2nnc(Cc3cccn3C)n2-c2ccc(F)cc2)c1 7.2%
O=C(Cc1cccs1)N1CCCC(c2nc(-c3ccc(S(=O)(=O)N4CCCC4)cc3)no2)C1 (stereo not given) 8.4%
CC(=O)NC1CC2CCCC(C1)N2CC(=O)Nc1ccccc1 (stereo not given) 6%
O=C(Nc1nc(-c2ccc3c(c2)OCO3)cs1)c1ccncc1 -1.3%
COc1ccc(C(c2nnnn2Cc2cccs2)N2CCN(c3ccccc3)CC2)cc1OC (stereo not given) 7.6%
N#C/C=C1\Sc2ccccc2C(=O)N1CC(=O)N1CCN(S(=O)(=O)c2ccccc2)CC1 6.8%
COc1ccc(N=Cc2c(O)[nH]c3ccccc23)cc1OC 9.6%
CCCC(NC(=O)c1ccccc1)c1nc2ccccc2n1Cc1ccc(C(=O)OC)o1 (stereo not given) 9.3%
CCOC(=O)CN1CC23C=CC(O2)C(C(=O)Nc2ccc(F)cc2)C3C1=O (stereo not given) 2.5%
COC(=O)CCSc1nccn1Cc1ccccc1 1.3%
COc1ccc2[nH]c(=O)c(CN(Cc3nnnn3CCc3ccccc3)CC3CCCO3)cc2c1 (stereo not given) -2.5%
CCOC(=O)c1ccc(N2C(=O)CC(Sc3nc(O)c(CC)c(=O)[nH]3)C2=O)cc1 (stereo not given) 7.3%
CCCCCCOC(=O)NCC(O)c1ccccc1 (stereo not given) 3.5%
CCc1cccc2c3c([nH]c12)C(CC)(CC(=O)O)OCC3 (stereo not given) -6.8%
Cn1cccc1C(=O)NC(=O)COC(=O)Cc1coc2ccc3ccccc3c12 5.5%
CCCCn1c(SCC(=O)N2CCC(C(=O)OCC)CC2)nc2cc(S(N)(=O)=O)ccc21 2.4%
Nc1nnc(SCCN2C(=O)c3ccccc3S2(=O)=O)s1 6.6%
CCCNS(=O)(=O)c1ccc2c(c1)CCCN2C(C)=O 9.1%
CN(C)S(=O)(=O)c1ccc(Oc2ccc(S(=O)(=O)N(C)C)cc2)cc1 9%
CCOC(=O)CN1C(=O)C(O)(CC(=O)c2ccccn2)c2ccccc21 (stereo not given) 10.4%
CC(=O)c1cc2c(cc1N)OCO2 1.2%
Cc1ccccc1-n1nnc2c(=O)oc3ccccc3c21 7.5%
c1ccc(CCc2nc(-c3ccncc3)no2)cc1 6.7%
O=C1c2ccccc2C(Nc2ccc3c(c2)OCCO3)N1Cc1ccco1 (stereo not given) -9.3%
O=C(NCc1ccc(Cl)cc1)c1cc2c(nc3sccn32)s1 2.8%
CCN(Cc1ccncc1)C(=O)c1cccc(S(=O)(=O)N2CCOCC2)c1 -8.8%
